Assay [1] is described as follows: optical density shifts of acrAB sulA E. coli – strain DRC41, OD650, 48 h, E. coli filamentation inducer project, primary screen (AID 1152).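 Further: E. coli MC1000 strain DRC41 lacking acrAB efflux pump and sulA.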 As to conditions: higher = more signal, called active from +8 up or from −8 down.
Assay [2] can be described thus: probe aLefty1 binding on compound microarray – biochemical, small-molecule microarray, 635/667 nm fluorescence, primary screen (AID 1153).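 Further: score merges spot fluorescence with signal-to-noise ratio from the scanned slide images.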 The note with it: higher = more signal.
Assay [3] in a line: plasmodial surface anion channel blockers, osmotic lysis – cell-based, P. falciparum Indochina, OD700, 1 h, primary screen (AID 1154). The note with it: P. falciparum Indochina infected RBC osmotic lysis, higher = more signal, called active from +8 up or from −8 down.
Assay [4] can be described thus: plasmodial surface anion channel blockers, osmotic lysis – cell-based, P. falciparum Indochina, OD700, 2 h, primary screen (AID 1155).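 Further: lysis reports solute entry through the parasite surface anion channel PSAC.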 As to conditions: P. falciparum Indochina infected erythrocytes, higher = more signal, called active from +8 up or from −8 down.
Assay [5] can be described thus: changes in parasitized red cell lysis, either direction – P. falciparum Indochina, OD700, 3 h, PSAC antagonist project, primary screen (AID 1156). The note with it: P. falciparum-infected erythrocytes, osmotic lysis, higher = more signal, called active from +8 up or from −8 down.
A short description of assay [6]: plasmodial surface anion channel blockers, osmotic lysis – cell-based, P. falciparum Indochina, OD700, 18 h, primary screen (AID 1157). As to conditions: P. falciparum Indochina infected erythrocytes, osmotic lysis OD700, 18 h; higher = more signal, called active from +8 up or from −8 down.
The nature of assay [7]: S6 kinase pathway phospho-S6 level changes – cell-based, A549, cytoblot, luminescence, serum-stimulated, primary screen (AID 1158).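 Further: serum-stimulated A549 lung adenocarcinoma cells; signal is phosphorylated S6 detected by cytoblot immunostaining with HRP secondary.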 As to conditions: 5 h, higher = more signal.
In assay [8] the target is NADPH oxidase 2 (Homo sapiens) (UniProt P04839). The assay can be described thus: compounds shifting NOX2 Amplex Red fluorescence – cell-based, HEK293-NOX2, PMA-stimulated, NOX inhibitor project, primary screen (AID 1159). Further: test concentration not given here. As to conditions: 45 min, higher = more signal, called active from +8 up or from −8 down.
Chain of NADPH oxidase 2 (Homo sapiens) (P04839 whole entry, looked up): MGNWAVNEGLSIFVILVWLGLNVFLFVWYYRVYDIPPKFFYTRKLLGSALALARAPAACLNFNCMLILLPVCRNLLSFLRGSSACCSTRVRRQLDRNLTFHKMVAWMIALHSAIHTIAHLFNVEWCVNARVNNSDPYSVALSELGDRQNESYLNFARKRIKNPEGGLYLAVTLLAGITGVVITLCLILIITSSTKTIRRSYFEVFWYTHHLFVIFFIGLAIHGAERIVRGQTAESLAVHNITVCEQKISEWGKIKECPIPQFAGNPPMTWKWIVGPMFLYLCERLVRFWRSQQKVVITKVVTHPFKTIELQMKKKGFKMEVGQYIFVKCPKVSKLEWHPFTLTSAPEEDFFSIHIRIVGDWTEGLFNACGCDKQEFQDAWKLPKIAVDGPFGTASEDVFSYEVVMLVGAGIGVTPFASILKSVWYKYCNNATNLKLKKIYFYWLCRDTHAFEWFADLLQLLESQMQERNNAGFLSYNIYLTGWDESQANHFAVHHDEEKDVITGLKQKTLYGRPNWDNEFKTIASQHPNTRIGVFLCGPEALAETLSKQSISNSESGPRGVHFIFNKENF
In assay [9] the target is NADPH oxidase 4 (Homo sapiens) (UniProt Q9NPH5). Put plainly: compounds shifting NOX4 Amplex Red fluorescence – cell-based, HEK293-NOX4, tetracycline-induced, NOX inhibitor project, primary screen (AID 1160). As to conditions: HEK293-NOX4, Amplex Red H2O2 fluorescence, 45 min; higher = more signal, called active from +8 up or from −8 down.
Chain of NADPH oxidase 4 (Homo sapiens) (Q9NPH5 whole entry, looked up): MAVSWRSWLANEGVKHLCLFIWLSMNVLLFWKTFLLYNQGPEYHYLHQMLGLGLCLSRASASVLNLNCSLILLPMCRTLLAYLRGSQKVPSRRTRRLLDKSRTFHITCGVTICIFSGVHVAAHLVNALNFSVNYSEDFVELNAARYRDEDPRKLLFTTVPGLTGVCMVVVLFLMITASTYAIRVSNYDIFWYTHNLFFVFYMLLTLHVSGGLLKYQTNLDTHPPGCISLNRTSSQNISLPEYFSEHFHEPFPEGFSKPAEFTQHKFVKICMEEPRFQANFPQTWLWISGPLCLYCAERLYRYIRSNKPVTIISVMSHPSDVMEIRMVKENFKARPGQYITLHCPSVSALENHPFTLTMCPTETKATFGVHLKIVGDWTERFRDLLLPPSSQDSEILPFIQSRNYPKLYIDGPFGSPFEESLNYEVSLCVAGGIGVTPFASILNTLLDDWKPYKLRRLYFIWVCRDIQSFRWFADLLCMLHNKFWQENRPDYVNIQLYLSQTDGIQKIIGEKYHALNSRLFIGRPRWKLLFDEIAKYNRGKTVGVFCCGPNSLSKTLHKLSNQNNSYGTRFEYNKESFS
The target in assay [10] is NADPH oxidase 5 (Homo sapiens) (UniProt Q96PH1). The assay can be described thus: compounds shifting NOX5 Amplex Red fluorescence – cell-based, HEK293-NOX5, NOX inhibitor project, primary screen (AID 1161). As to conditions: HEK293-NOX5, ionomycin, 45 min, higher = more signal.
Chain of NADPH oxidase 5 (Homo sapiens) (Q96PH1 whole entry, looked up): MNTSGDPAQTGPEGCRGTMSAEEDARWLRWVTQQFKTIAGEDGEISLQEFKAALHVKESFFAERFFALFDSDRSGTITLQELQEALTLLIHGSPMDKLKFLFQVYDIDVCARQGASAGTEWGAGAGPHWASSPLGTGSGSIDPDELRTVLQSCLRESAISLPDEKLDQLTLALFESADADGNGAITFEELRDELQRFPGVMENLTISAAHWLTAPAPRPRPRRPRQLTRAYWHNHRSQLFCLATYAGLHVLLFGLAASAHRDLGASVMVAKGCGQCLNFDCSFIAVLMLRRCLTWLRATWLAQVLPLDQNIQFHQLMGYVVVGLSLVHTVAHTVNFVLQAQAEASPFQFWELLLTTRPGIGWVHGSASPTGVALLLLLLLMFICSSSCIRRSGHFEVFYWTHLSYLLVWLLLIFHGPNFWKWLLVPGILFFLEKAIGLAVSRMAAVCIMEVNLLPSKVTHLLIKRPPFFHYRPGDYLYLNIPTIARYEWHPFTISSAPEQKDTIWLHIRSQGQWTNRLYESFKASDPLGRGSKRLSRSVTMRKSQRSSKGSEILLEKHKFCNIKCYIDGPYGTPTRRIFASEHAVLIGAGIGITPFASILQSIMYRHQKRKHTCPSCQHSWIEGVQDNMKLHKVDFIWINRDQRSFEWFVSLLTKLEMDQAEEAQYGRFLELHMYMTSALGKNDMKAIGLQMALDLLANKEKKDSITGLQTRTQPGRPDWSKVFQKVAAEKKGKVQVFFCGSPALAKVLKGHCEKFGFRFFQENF
A short description of assay [11]: compound effects on lung adenocarcinoma cell viability – A549, calcein-AM fluorescence, 48 h, basal, profiling panel (AID 1162). Further: test concentration not given here. As to conditions: higher = more signal.
The nature of assay [12]: compound effects on differentiated 3T3-L1 adipocyte viability – cell-based, 3T3-L1 adipocytes, calcein-AM fluorescence, 48 h, basal, profiling panel (AID 1163). Further: test concentration not given here. The note with it: 3T3-L1 adipocytes viability, higher = more signal.
The nature of assay [13]: compound effects on hepatocellular carcinoma cell viability – HepG2, calcein-AM fluorescence, 48 h, basal, profiling panel (AID 1164). Further: test concentration not given here. As to conditions: higher = more signal.
Assay [14] can be described thus: compound effects on multiple myeloma cell viability – MM1S, calcein-AM fluorescence, 48 h, basal, profiling panel (AID 1165).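 Further: viability of MM1S multiple myeloma cells under basal unstimulated conditions; test concentration not given here.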 The note with it: higher = more signal.
Assay [15] is described as follows: calcein-AM signal in unstimulated myeloma cells – cell-based, calcein-AM fluorescence, 48 h, PK04 Diversity Set, profiling panel (AID 1166).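 Further: cells grown under basal conditions without added stimulus; test concentration not given here.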 As to conditions: RPMI8226 myeloma viability, higher = more signal.
Assay [16] is described as follows: JC-1 mitochondrial signal, unstimulated HepG2 cells – cell-based, JC-1 fluorescence, 24 h, 100 nL compound, profiling panel (AID 1167). Further: test concentration not given here. The note with it: HepG2 mitochondrial potential, higher = more signal.
Assay [17] can be described thus: JC-1 mitochondrial signal, unstimulated adipocytes – cell-based, JC-1 fluorescence, 3T3-L1 adipocytes, 24 h, 100 nL compound, profiling panel (AID 1168). Further: test concentration not given here. The note with it: JC-1 mitochondrial fluorescence, higher = more signal, called active from +8 up or from −8 down.
Assay [18] can be described thus: JC-1 mitochondrial signal, unstimulated myeloma cells – cell-based, JC-1 fluorescence, RPMI8226, 24 h, 100 nL compound, profiling panel (AID 1169). Further: test concentration not given here. The note with it: JC-1 mitochondrial potential fluorescence, higher = more signal.
The nature of assay [19]: JC-1 mitochondrial signal, unstimulated MM1S myeloma – cell-based, JC-1 fluorescence, 24 h, 100 nL compound, profiling panel (AID 1170). Further: test concentration not given here. As to conditions: MM1S mitochondrial potential, higher = more signal.
Assay [20] can be described thus: resazurin metabolic signal in A549 cells – cell-based, resazurin fluorescence, 24 h, PK04 Diversity Set, profiling panel (AID 1171). Further: test concentration not given here. As to conditions: A549 viability, higher = more signal, called active from +8 up or from −8 down. Background: The colour change of resazurin is a common sign of viable cells or microbes.

Structures are written as SMILES. Where “and” joins values, the source holds several entries; their conditions need not be identical. Equal entries are not always repeated. Calls of active or inactive are those of the source.

For the molecule `COC(=O)C1=C2N(Cc3ccccc3)C(C)=C(C(=O)OC)[C@@H](c3ccccc3)N2C(=O)[C@](O)(C(=O)OC)C1`, the z-score in assay [1] is 0.33 (inactive) and -0.579 (inactive); in [3], 1.6 (inactive) and 0.553 (inactive); in assay [4], 1.02 (inactive) and 0.676 (inactive); in assay [5], 0.878 (inactive) and -0.159 (inactive); in [6], 0.468 (inactive) and 0.318 (inactive); in assay [7], -0.482 and -0.524. For the same molecule, the z-score is 0.258 (inactive) and 0.184 (inactive) in assay [8]; 0.64 (inactive) and 0.0139 (inactive) in [9]; 0.932 and 0.724 in assay [10]; -0.104 and 1.11 in [11]; 0.387 and -1.41 in [12]; -0.102 and 0.511 in assay [13]. The z-score in assay [14] was -0.397 and -0.107; in assay [15] it was -1.16 and 0.38; in assay [16], 0.574 and 0.276; in [17] it was -0.0488 (inactive) and -0.394 (inactive); in assay [18] it was -0.848 and 0.573; in assay [19], 0.127 and 0.0283. Also, the z-score in assay [20] was 1.83 (inactive) and -0.59 (inactive). The composite z-score in assay [2] is -0.0694 and -0.189.
`C=C[C@H](C)[C@@H](O)c1ccc(OCCO)cc1`: the z-score in [1] is -0.454 (inactive) and -0.0821 (inactive); in assay [3] it was 0.92 (inactive) and 1.14 (inactive); in assay [4] it was 0.613 (inactive) and 0.0956 (inactive); in assay [5], -0.642 (inactive) and -0.202 (inactive); in [6], 0.232 (inactive) and 0.252 (inactive); in assay [7] it was -0.248 and -0.5. For the same molecule, the z-score in assay [8] is 0.149 (inactive) and -0.758 (inactive); in assay [9] it was 0.101 (inactive) and -0.0609 (inactive); in assay [10], 0.297 and 0.492; in assay [11] it was 0.235 and -0.066; in [12], 0.101 and -0.192; in [13], -0.211 and 0.619. Besides, the z-score in assay [14] is 0.529 and -0.301; in assay [15], -0.528 and 0.864; in assay [16], -0.368 and 0.814; in assay [17], 0.428 (inactive) and 0.45 (inactive); in assay [18], -0.961 and 0.99; in assay [19], 0.976 and -0.205. Moreover, the z-score in assay [20] was 0.0233 (inactive) and -0.361 (inactive). Further, the composite z-score in assay [2] was -0.235 and -0.146.
For `CC[C@@H]1C(Sc2ccccc2)C(C(=O)O)[C@H](c2ccc(C)cc2)N1S(=O)(=O)c1ccc(C)cc1` (stereo not given in full), the z-score in assay [1] was -1.08 (inactive) and -0.135 (inactive); in assay [3] it was 0.519 (inactive) and -0.178 (inactive); in assay [4], 0.677 (inactive) and -0.514 (inactive); in assay [5] it was -0.0111 (inactive) and -0.657 (inactive); in assay [6], 0.683 (inactive) and -2.21 (inactive); in assay [7], -0.473 and 0.388. The z-score was 0.668 (inactive) and 0.333 (inactive) in assay [8]; 0.464 (inactive) and 0.356 (inactive) in assay [9]; 2.07 and 0.173 in assay [10]; 0.0996 and 0.624 in [11]; -0.505 and 0.311 in assay [12]; 0.364 and 0.126 in [13]. Also, the z-score in assay [14] is 0.702 and 1.11; in assay [15] it was -0.528 and -0.148; in [16] it was -0.446 and 0.366; in assay [17], 0.164 (inactive) and 0.619 (inactive); in [18], 0.296 and -0.369; in assay [19], -0.152 and -0.291. For the same molecule, the z-score in [20] was -0.631 (inactive) and -1.02 (inactive). Moreover, the composite z-score in assay [2] is 0.417 and -0.214.
On to `C=CCN(CCCCC)C(=O)C1N(c2c(Cl)cccc2CO)C(=O)C2C(C(=O)O)C3C=CC21O3` (stereo not given), for which the z-score was -0.281 (inactive) and -0.118 (inactive) in [1]; 1.02 (inactive) and 0.766 (inactive) in [3]; 0.078 (inactive) and 0.573 (inactive) in [4]; 0.418 (inactive) and 0.0852 (inactive) in [5]; 0.188 (inactive) and -0.058 (inactive) in [6]; 0.0308 and 0.765 in [7]. For the same molecule, the z-score in [8] is 0.871 (inactive) and 0.757 (inactive); in assay [9], -1.02 (inactive) and -1.22 (inactive); in assay [10], -0.554 and -0.2; in [11] it was 0.91 and 0.677; in assay [12], 1.58 and 0.498; in [13], -0.841 and -0.469. The z-score in assay [14] was 1 and 0.892; in [15], -1.09; in assay [16], -0.828 and -1.37; in [17] it was -0.438 (inactive) and -0.55 (inactive); in [18], 0.0653 and 0.469; in assay [19], 0.223 and 1.03. The z-score in assay [20] is -1.5 (inactive) and -1.33 (inactive). Moreover, the composite z-score in [2] was -0.313 and 0.0547.
As for `C=CCN(C(=O)C1N(C(C)(C)CO)C(=O)C2C(C(=O)O)C3C=CC21O3)c1ccc(OC)cc1` (stereo not given), the z-score in assay [1] is 2.14 (inactive) and 0.776 (inactive); in assay [3], 2.3 (inactive) and -0.0606 (inactive); in assay [4], -0.613 (inactive) and -0.0765 (inactive); in assay [5] it was -1.82 (inactive) and 0.228 (inactive); in [6], -0.646 (inactive) and -0.183 (inactive); in [7], 0.228 and -0.0837. In addition, the z-score in [8] is 0.833 (inactive) and -0.0915 (inactive); in assay [9] it was -2.16 (inactive) and -2.56 (inactive); in [10], 0.782 and -1.03; in assay [11] it was 0.396 and 0.242; in [12], 0.682 and -0.0179; in [13], -0.394 and -0.112. The z-score is 0.925 and 0.494 in [14]; 0.463 and 0.475 in [15]; 0.414 and 0.332 in [16]; 0.688 (inactive) and 0.702 (inactive) in assay [17]; 0.9 and -0.286 in assay [18]; 0.646 and 0.841 in [19]. For the same molecule, the z-score in assay [20] was 0.377 (inactive) and 0.109 (inactive). In addition, in assay [2], the composite z-score was -0.0544 and -0.333.
For the molecule `C=CCN(Cc1ccccc1)C(=O)C1N(c2c(Cl)cccc2CO)C(=O)C2C(C(=O)O)C3C=CC21O3` (stereo not given), the z-score in assay [1] is 3.44 (inactive) and 0.465 (inactive); in assay [3], -0.97 (inactive) and 0.504 (inactive); in assay [4], -0.994 (inactive) and 0.698 (inactive); in assay [5], -0.847 (inactive) and 0.14 (inactive); in [6], -1.32 (inactive) and 0.357 (inactive); in assay [7], 1.33 and -0.0264. Besides, the z-score in assay [8] was 0.00151 (inactive) and 0.1 (inactive); in [9] it was -0.574 (inactive) and -0.406 (inactive); in assay [10] it was -0.259 and -0.994; in assay [11], 1.45 and -0.228; in [12], 0.38 and 0.802; in [13] it was 1.07 and 0.0456. In addition, the z-score in [14] is 2.15 and 0.815; in assay [15], 0.381 and -0.937; in assay [16], 0.992 and -1.25; in assay [17], 1.53 (inactive) and -0.0316 (inactive); in [18] it was -0.817 and -0.0516; in assay [19] it was 1.03 and 0.278. Further, the z-score in [20] was 2.19 (inactive) and -0.851 (inactive). Also, the composite z-score in assay [2] is -0.147.
